Screening data as filed in PubChem.
A selection: hits, their analogues and other compounds. The true share with any hit is near 5.1%.
MPTP inh: blocks calcium-induced mitochondrial swelling. inhibition, % at 10 µM. 360,000 tested, 1.4% active. isolated mouse mitochondria, Ca2+ swelling absorbance, 30 min. AID 602449;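 active = inhibition of 50% or more, scaled per plate between neutral and stimulator controls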;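 note: 0% = DMSO wells given calcium and 100% = 1 mM EGTA wells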
CRFBP-R2 agonist: agonists of human CRF-binding protein/CRF-R2 receptor complex | HEK293 CRF-R2/CRF-BP, calcium dye fluorescence (FLIPR); percent of saturating CRF peptide response | 350,000 tested, 0.46% active | activation, % at 13.2 µM;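 active = activation of at least 50%, plus an integration ratio under a set limit after plate pattern correction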;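 note: plate controls were neutral control wells without compound for no effect and CRF at EC100 for full effect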
NR3A LBD binder: NR3A (human) ligand-binding domain modulation; NR3A LBD differential scanning fluorimetry, Tm shift; 0% = protein alone, 100% = glycine-bound protein; Tm shift relative to glycine control, % at 25 µM; 340,000 tested, 2.5% active; AID 1259313;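 active = melting temperature shift of at least 10% of the positive control shift, at one fixed dose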
CRFBP-R2 block: antagonists of CRF-binding protein/CRF-R2 receptor complex | HEK293 CRF-R2/CRF-BP, CRF-induced calcium fluorescence | inhibition, % at 11.8 µM | 350,000 tested, 0.59% active;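 active = inhibition of the ligand-induced calcium signal above about 50% at the single tested concentration, limit read from the data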
TMEM16A act: activators or potentiators of mouse TMEM16A chloride channel; HEK293 TMEM16A/YFP-H148Q/I152L, iodide quench fluorescence; hits give low values; B-score at 10 µM; 340,000 tested, 0.3% active; AID 623877;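 active = fluorescence-ratio B-score plate-corrected deviation score at least 3 library SD below zero, with starting fluorescence score within 5 deviations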;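 note: channel opened by trigger with iodide after compound preincubation; score built on the fluorescence ratio of max minus min over baseline; more negative score means more quench and so TMEM16A activation or potentiation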
Target sequence (Q8BHY3 whole entry, looked up): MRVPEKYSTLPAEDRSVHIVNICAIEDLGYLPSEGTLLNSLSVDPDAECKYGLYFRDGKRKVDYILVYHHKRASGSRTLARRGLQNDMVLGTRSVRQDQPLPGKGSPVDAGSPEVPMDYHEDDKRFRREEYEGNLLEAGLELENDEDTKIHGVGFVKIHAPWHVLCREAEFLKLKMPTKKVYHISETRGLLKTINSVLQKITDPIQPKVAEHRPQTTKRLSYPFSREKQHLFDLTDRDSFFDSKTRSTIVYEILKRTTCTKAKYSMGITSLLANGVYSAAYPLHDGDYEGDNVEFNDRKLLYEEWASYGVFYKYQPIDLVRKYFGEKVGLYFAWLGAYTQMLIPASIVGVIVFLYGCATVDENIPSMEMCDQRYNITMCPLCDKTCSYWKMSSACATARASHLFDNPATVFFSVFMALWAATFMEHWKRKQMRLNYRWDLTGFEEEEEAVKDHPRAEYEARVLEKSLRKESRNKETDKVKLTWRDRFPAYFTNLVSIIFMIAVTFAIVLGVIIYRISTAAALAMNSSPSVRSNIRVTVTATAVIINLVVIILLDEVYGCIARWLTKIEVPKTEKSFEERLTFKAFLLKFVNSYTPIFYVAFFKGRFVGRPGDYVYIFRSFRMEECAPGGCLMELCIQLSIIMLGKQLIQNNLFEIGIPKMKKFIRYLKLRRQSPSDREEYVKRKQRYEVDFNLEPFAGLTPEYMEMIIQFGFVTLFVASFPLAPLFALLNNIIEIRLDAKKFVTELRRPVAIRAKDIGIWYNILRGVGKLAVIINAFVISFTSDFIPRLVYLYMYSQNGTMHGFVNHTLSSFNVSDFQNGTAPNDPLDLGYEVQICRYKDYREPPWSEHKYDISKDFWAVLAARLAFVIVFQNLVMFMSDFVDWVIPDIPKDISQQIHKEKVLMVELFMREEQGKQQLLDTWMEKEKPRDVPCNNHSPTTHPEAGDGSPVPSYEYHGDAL
ANO1 block: blocks the mouse calcium-activated chloride channel TMEM16A | 310,000 tested, 1.2% active | HEK293 TMEM16A/YFP iodide influx fluorescence, ionomycin | normalized B-score (activity score, 25-100; higher = stronger inhibition) at 10 µM | AID 588511 | Q8BHY3;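 active = ratio plate-corrected score three or more library SD toward inhibition, starting fluorescence score within five deviations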;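 note: score derived from kinetic fluorescence span divided by baseline fluorescence per well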
MPTP counter: mitochondrial membrane potential, counter-screen; 5,000 tested, 78% active; inhibition, % at 10 µM; AID 624504; shares compounds with MPTP inh; isolated mitochondria, Rhodamine 123 fluorescence; in the data active = inhibition above about 22%;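 note: 0% = DMSO vehicle and 100% = positive control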
MPTP abs DR: MPTP inhibition, dose response swelling confirmation; shares compounds with MPTP inh; 780 tested, 58% active; isolated mitochondria swelling, absorbance; AID 651561; IC50, µM; in the data active = IC50 below about 20 µM
MPTP counter DR: MPTP inhibitor counter-screen activity, dose response; IC50, µM; isolated mitochondria counterscreen, fluorescence read-out; 780 tested, 49% active; AID 651564; shares compounds with MPTP inh; in the data active = IC50 below about 80 µM
* marks the source's active call; other numbers are inactive results; i = inactive; . = no result shown.

SMILES	MPTP inh	CRFBP-R2 agonist	NR3A LBD binder	CRFBP-R2 block	TMEM16A act	ANO1 block	MPTP counter	others
CC(=O)Nc1ccc(C(=O)OCC(=O)Nc2ccc(S(=O)(=O)N3CCOCC3)cc2)cc1	-1.9	3.4	0.2	-15.1	i	.	.
Cc1onc(-c2c(F)cccc2Cl)c1C(=O)N(Cc1ccccc1)C(C)C	-0.2	-1.5	0.6	-13.3	i	i	.
O=C(CN1C(=O)c2cccc3cccc1c23)NC1CCCCC1	-0.2	-0.9	0.2	-3.7	i	i	.
C/C(=N\NC(=S)NCC(C)(C)C)c1cc(F)cc(F)c1O	85.1*	26.0	6.2	3.8	i	i	73.2*
Cn1c(CCN2CCCCC2)nc2cc(NC(=O)COc3ccc(Cl)cc3)ccc21	-1.3	0.2	-3.1	3.7	i	i	.
CC(C(=O)Nc1ccccc1)c1ccc(-c2ccccc2)c(F)c1 (stereo unspecified)	86.4*	22.1	2.3	16.8	i	100*	122.2*
Cc1cccc(NC(=O)c2cc3c(s2)-c2c(C)cccc2OC3)n1	2.4	-0.3	-0.9	-1.4	i	i	.
O=C(C[n+]1cnn(CC(=O)c2ccc(Cl)cc2Cl)c1)c1ccc([N+](=O)[O-])cc1	58.5*	-2.0	-5.0	-5.2	i	i	-15.4	MPTP abs DR=7.06*;MPTP counter DR=>80
CCOC(=O)C1(C)CCN1C(=O)c1ccc(C(=O)OC)cc1 (stereo unspecified)	3.0	.	.	.	.	.	.
CC(=O)Nc1nnc(S(N)(=O)=O)s1	.	0.0	2.0	30.8	i	i	.
CCSc1nsc(NC(=O)Nc2ccccc2F)n1	66.4*	13.4	-2.4	-6.7	i	i	87.3*
CCN(C(=O)CSc1nnc(-c2ccccc2OC)n1N)c1c(N)n(Cc2ccccc2)c(=O)[nH]c1=O	-0.5	2.1	-1.2	5.0	i	.	.
COc1ccc(CN(C)C(=O)c2ccc(NS(=O)(=O)c3ccccc3)cc2)c(OC)c1	-0.9	0.2	8.8	4.3	i	i	.
Cc1cc(-n2c(C)cc(C(=O)CSc3[nH]c(=O)cc(C(F)(F)F)c3C#N)c2C)no1	56.9*	-2.8	4.0	13.3	i	.	72.2*
CCOc1ccc(NC(=O)Nc2ccc3nsnc3c2)cc1	91.3*	5.1	25.6*	-11.3	i	i	89.4*
CCCn1c(CN2CCN(C(=O)OCC)CC2)nc2c1c(=O)n(C)c(=O)n2C	-0.6	0.2	0.9	4.1	i	i	.
CN(CC(=O)Nc1cccc(F)c1)CC(=O)Nc1ccccc1[N+](=O)[O-]	77.9*	4.4	0.5	-0.3	i	i	51.0*
Cc1ccc(C(C)C)c(OCC(=O)Nc2ccc3c(c2)nc(CCN2CCCCC2)n3C)c1	72.9*	0.6	1.2	-5.1	i	i	-20.1	MPTP abs DR=6.1*;MPTP counter DR=75*
Cc1ccc2[nH]c(O)c(N=Nc3ccccc3C)c2c1	65.8*	1.2	-0.1	-14.7	i	i	-2.9	MPTP abs DR=i;MPTP counter DR=>80
CCN1CCN(c2ccc(S(=O)(=O)N3CCCCC3)cc2N)CC1	0.8	0.4	-0.3	-3.3	i	.	.
Cc1nn2c3ccccc3n(C)c2nc1=O	0.2	1.6	0.6	-6.1	i	i	.
CCCc1[nH]c2ccc(C#N)cc2c1CCC	69.0*	-0.8	-2.1	-5.9	i	i	85.8*
Cc1ccc(S(=O)(=O)Oc2ccc(/C=C(/NC(=O)c3ccccc3)C(=O)NCC(=O)O)cc2)cc1	-3.0	-0.8	0.7	11.9	i	i	.
Cc1ccc(S(=O)(=O)NCc2ccc(C(=O)NCCN(Cc3ccccc3)C(C)C)cc2)cc1	50.9*	1.0	-2.4	-32.0	i	i	71.1*
Cc1ccc2nc(N(CCCN(C)C)C(=O)CCc3ccccc3)sc2c1	102.2*	12.7	-0.7	-58.2	i	i	-9.7	MPTP abs DR=3.68*;MPTP counter DR=>80
SMILES	MPTP inh	CRFBP-R2 agonist	NR3A LBD binder	CRFBP-R2 block	TMEM16A act	ANO1 block	MPTP counter	others
COCCN(C(=O)CSc1nnc(-c2ccccc2OC)o1)c1c(N)n(CC(C)C)c(=O)[nH]c1=O	-0.9	-1.5	3.3	18.2	i	i	.
CC1CCCN(S(=O)(=O)c2ccc(C(=O)Nc3nnc(-c4ccccn4)o3)cc2)C1 (stereo unspecified)	-0.7	-0.3	-1.8	12.5	i	i	.
CCOC(=O)c1c(NC(=O)CSc2ncnc3ccccc23)sc(C(C)=O)c1C	57.8*	6.2	-4.8	3.9	i	i	4.4
COc1cccc(-c2ccc(NC(=O)C3CCCN(Cc4ccccn4)C3)cc2)c1 (stereo unspecified)	2.2	-0.1	.	6.6	.	.	.
CC(Sc1nnc(-c2cccnc2)o1)C(=O)NC1CCCCC1 (stereo unspecified)	-0.7	-1.5	0.4	1.2	i	.	.
CCOC(=O)NC(=O)/C(C#N)=N\Nc1ccc(Cl)cc1	90.2*	0.3	-5.1	2.3	i	i	95.1*
CC(=O)Nc1ccc(-c2ccnc3c2CC(C(=O)Nc2cccc(Oc4ccccc4)c2)O3)cc1 (stereo unspecified)	-1.4	.	.	.	.	.	.
CCOC(=O)C(=N/O)/C(C)=N/NC(=O)C(=O)Nc1ccc(Cl)cc1	81.8*	-6.9	-2.2	-5.8	i	i	68.7*
CC(C)(C)C1CCC(OCC(O)CN2CCN(c3ccccc3)CC2)CC1 (stereo unspecified)	84.9*	-1.1	-0.9	9.9	i	i	-3.7	MPTP abs DR=>100;MPTP counter DR=>80
Cc1ccccc1Oc1nc(-c2ccccn2)nc2ccccc12	1.2	1.0	3.7	-4.6	i	i	.
CCc1noc(C)c1C(=O)N(CC)CC(=O)NCc1ccc(F)cc1	0.6	0.8	.	6.4	.	.	.
COc1ccc(-c2noc(CCC(=O)N3CCN(c4cccc(OC)c4)CC3)n2)cc1	1.0	0.8	1.2	0.6	.	.	.
FC(F)Sc1ccc(NC(=S)NC2CCCC2)cc1	95.3*	4.0	0.9	9.4	i	i	94.0*
COc1ccc(C)c2sc(N(CCCN(C)C)C(=O)c3ccc(S(=O)(=O)N4CCc5ccccc5C4)cc3)nc12	95.8*	-0.2	-13.6	-18.8	i	i	-17.5
